Here are results for 40 molecules from PMC4336329 (PLoS ONE, 2015).

Out of some 310,000 compounds screened, about 14,000 (4.5%) showed an effect of 50% or more. Effects have a minus sign here. The sample as a whole holds a higher share of strong results than the screen did.
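Note: peak tail current of the secondary pulse compared with the same well before compound.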

In the assay the target is human ether-à-go-go-related gene (hERG) potassium channel (human, UniProt Q12809). In words: primary screen, population patch clamp on CHO cells stably expressing hERG; higher = less effect of the substance.
Chain of human ether-à-go-go-related gene (hERG) potassium channel (Q12809 whole entry, looked up): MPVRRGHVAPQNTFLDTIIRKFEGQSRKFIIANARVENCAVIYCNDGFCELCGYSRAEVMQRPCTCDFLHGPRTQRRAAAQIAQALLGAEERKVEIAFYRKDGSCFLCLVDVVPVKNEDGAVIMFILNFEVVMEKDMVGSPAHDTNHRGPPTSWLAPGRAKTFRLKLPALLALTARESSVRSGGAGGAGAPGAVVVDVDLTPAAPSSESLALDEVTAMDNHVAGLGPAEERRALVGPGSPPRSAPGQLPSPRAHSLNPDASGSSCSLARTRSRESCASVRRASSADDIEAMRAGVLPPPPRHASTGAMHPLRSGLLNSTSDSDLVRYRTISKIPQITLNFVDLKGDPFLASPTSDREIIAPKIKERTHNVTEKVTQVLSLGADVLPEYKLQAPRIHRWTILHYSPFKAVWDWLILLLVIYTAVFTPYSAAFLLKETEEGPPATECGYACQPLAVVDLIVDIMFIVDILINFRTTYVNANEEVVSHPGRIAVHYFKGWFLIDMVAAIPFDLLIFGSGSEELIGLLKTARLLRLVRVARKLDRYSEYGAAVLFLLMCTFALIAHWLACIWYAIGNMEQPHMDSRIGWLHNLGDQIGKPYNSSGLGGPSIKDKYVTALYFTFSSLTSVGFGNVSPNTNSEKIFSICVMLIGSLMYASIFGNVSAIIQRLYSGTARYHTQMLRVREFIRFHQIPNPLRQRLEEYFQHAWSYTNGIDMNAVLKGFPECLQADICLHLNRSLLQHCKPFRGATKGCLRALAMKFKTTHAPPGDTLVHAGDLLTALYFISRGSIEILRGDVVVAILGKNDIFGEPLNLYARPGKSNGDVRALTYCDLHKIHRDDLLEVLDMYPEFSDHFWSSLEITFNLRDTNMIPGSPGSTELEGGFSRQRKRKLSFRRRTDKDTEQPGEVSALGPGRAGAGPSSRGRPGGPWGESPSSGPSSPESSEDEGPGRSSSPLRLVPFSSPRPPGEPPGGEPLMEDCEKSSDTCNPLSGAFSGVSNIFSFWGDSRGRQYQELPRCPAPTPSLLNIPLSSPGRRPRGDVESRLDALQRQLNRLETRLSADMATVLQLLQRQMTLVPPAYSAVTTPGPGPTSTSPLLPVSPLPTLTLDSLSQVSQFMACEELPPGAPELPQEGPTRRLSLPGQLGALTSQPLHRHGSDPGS
Consider `CCN1CCN(C(C)C(=O)Nc2c(C)n(C)n(-c3ccccc3)c2=O)CC1.O=C(O)C(=O)O` (stereo not shown), for which the “hERG current change (%, negative = inhibition) at 10uM” value is recorded as 18.6%.
To `Cc1ccc(N=Cc2ccc(O)cc2O)cc1F` belongs 20.6%.
In the case of `c1ccc(Cn2nnnc2CN2CCN(Cc3ccc4c(c3)OCO4)CC2)cc1` it was -61.1%; in that of `Cc1ccc(-n2c(C)cc(/C=C3/C(=O)NC(=O)N(C)C3=O)c2C)cc1`, 15.2%.
In the case of `CCS(=O)(=O)n1nc(-c2ccccc2)nc1NCc1ccco1` it was -29.9%.
For the molecule `COc1cccc(N2CCN(Cc3nc(N)nc(Nc4ccccc4OC)n3)CC2)c1`, the “hERG current change (%, negative = inhibition) at 10uM” value was -25.6%.
Consider `CCOc1nc(Nc2ccc(OC)cc2)nc(N2CCOCC2)n1`, for which the “hERG current change (%, negative = inhibition) at 10uM” value is listed as -4.52%.
With `O=C(NCc1ccccn1)Nc1ccccc1F`, the “hERG current change (%, negative = inhibition) at 10uM” value was 13.5%.
As to `Cc1ccccc1Cn1c(CN2CCc3ccccc3C2)nc2c1c(=O)n(C)c(=O)n2C`, the “hERG current change (%, negative = inhibition) at 10uM” value was -15.9%.
In the case of `O=C(CNc1cccc(S(=O)(=O)N2CCCC2)c1)Nc1ccc(C(F)(F)F)cc1` it was 15.1%; in that of `Cc1noc(C)c1CCC(=O)NC1CCCN(Cc2ccc(CC(C)C)cc2)C1` (stereo not shown), -66.8%.
Turning to `O=C1C2C3C=CC(C3)C2C(=O)N1/N=C/c1cn(Cc2ccc(F)cc2)c2ccccc12` (stereo not shown), the “hERG current change (%, negative = inhibition) at 10uM” value was 5.84%.
To `Cc1ccc(CN2CCC(CNC(=O)Nc3ccccc3F)CC2)cc1` belongs -69.7%; to `Cc1cc(C(=O)NC2CC2)c2ccccc2n1`, 19.9%; to `O=C(CCCn1c(=O)oc2ccccc21)N1CCN(c2ccc(F)cc2)CC1`, -63.9%.
To `Cc1cc(SCC(=O)OCC(=O)N2CCN(C(=O)c3ccco3)CC2)c(C)cc1Br` belongs -50.2%.
In the case of `CCN(c1ccc(OC)cc1)S(=O)(=O)N1CCCC(C(=O)NCc2cccc(C)c2)C1` (stereo not shown) it was -26.5%; in that of `COC(=O)[C@@H](NC(=O)N(C1CCCCC1)C1CCCCC1)C(C)C`, -7.86%; in that of `COCCNc1ccc(-c2n[nH]c(=O)c3ccccc23)cc1[N+](=O)[O-]`, 9.51%.
For the molecule `O=C(c1cccc(Oc2ccc([N+](=O)[O-])cc2)c1)N1CCOCC1`, the “hERG current change (%, negative = inhibition) at 10uM” value turned out to be -34.3%.
To `O=C(CN1CCCC1)Nc1ccc(Oc2ccc(NC(=O)CN3CCCC3)cc2)cc1` belongs 17.3%; to `COC(=O)c1ccccc1NC(=S)N(Cc1ccc2c(c1)OCO2)Cc1cc2cc(OC)ccc2[nH]c1=O`, 8.29%.
To `CC(C)CCn1c(=O)c2ccccc2n2c(CN3C(=O)NC4(CCC(C)CC4)C3=O)nnc12` (stereo not shown) belongs -72.1%; to `CC(C)Nc1cc(C(C)(C)C)nc2c(-c3ccccc3)cnn12`, 8.72%; to `COC(=O)c1sccc1NC(=O)c1c(C)c(-c2cccc(Cl)c2)nc2ccccc12`, 16.7%.
To `CCC(CC)c1nnc(NC(=O)C2CC(=O)N(CCc3ccc(OC)c(OC)c3)C2)s1` (stereo not shown) belongs -0.537%.
For `COc1ccc(OC)c(C2CC(c3ccc(NS(C)(=O)=O)cc3)=NN2C(=O)c2ccccc2)c1` (stereo not shown), the “hERG current change (%, negative = inhibition) at 10uM” value is listed as -67.2%.
To `CC(=O)Nc1ccc(/C=N/N2CCCCC2)cc1` belongs 16.5%.
Consider `Cc1ccccc1NC(=O)c1cccnc1`, for which the “hERG current change (%, negative = inhibition) at 10uM” value is listed as -7.59%.
On to `CCOc1ccc(S(=O)(=O)N2CCN(Cc3ccc4c(c3)OCO4)CC2)cc1Cl`, for which the “hERG current change (%, negative = inhibition) at 10uM” value amounted to -8.94%.
To `O=C(c1cccc(Cl)c1)N1CCN(C(=O)c2ccco2)CC1` belongs -8.43%; to `CCOC(=O)NC(=O)CSc1ccc2ccccc2n1`, 14%.
As to `CCN1CCN(Cc2cc(=O)oc3cc(C)cc(C)c23)CC1`, the “hERG current change (%, negative = inhibition) at 10uM” value is recorded as -68.1%.
In the case of `Cc1ccc(CNC(=O)C2CCN(S(=O)(=O)c3ccc(Br)s3)CC2)cc1` it was 3.77%; in that of `CN(CC(=O)Nc1ccc(Cl)cc1)C(=O)COc1ncnc2ccccc12`, -8.52%.
To `O=C1CCN(Cc2ccc(Br)cc2)CCN1[C@H](CO)Cc1ccccc1` belongs -10.4%.
As to `COc1ccc(/C=N/Nc2ncc(C(F)(F)F)cc2Cl)cc1OC`, the “hERG current change (%, negative = inhibition) at 10uM” value is on record as 3%.
Turning to `CC1(C)CCCC(C)(C)N1CC(O)COCCOc1ccc(Br)cc1.Cl` (stereo not shown), the “hERG current change (%, negative = inhibition) at 10uM” value is -67.5%.
In the case of `COc1ccc(OC)c(NC(=O)Cn2c(CCC(=O)O)ccc2-c2ccc(C)cc2)c1` it was -7.22%; in that of `Cc1cccc(NC(=O)CSc2nc3ccccc3c3nc(CCc4c(C)n[nH]c4C)nn23)c1`, -9.44%.
